Where “and” joins values, the source holds several entries; their conditions need not be identical. Equal entries are not always repeated. Values without a mark were called inactive. Records with an inconclusive call do not appear. A call without a number means that no potency is given here. Calls of active or inactive are those of the source. Calls follow the shape of the dose curve; as a rule, active = well fitted curve in the direction sought with a large enough effect; inconclusive = small, poorly fitted or top-dose-only effect, or another doubt; inactive = no such curve, though single readings can be large; an effect the other way counts as inactive or inconclusive.
Tests used:
[1] = qHTS for compounds that reverse cellular toxicity of Amyloid beta (A-beta) peptide in yeast: LOPAC Validation Assay (AID 720559); conditions: Potency: rescue of growth toxicity; also: potency is read from the fitted curve at half-maximal effect
How it was run: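 Here, A-beta-toxic yeast grow with test compounds at 30 C for 48 hr before optical density at 600 nm is recorded; data are normalized against DMSO and the FeCl3-clioquinol control.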

[2] = qHTS for Activators of Parkin Expression: LOPAC Validation Assay (NLuc Reporter) (AID 720572)
How it was run: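 Neuronal line stably carrying a FLuc/NLuc coincidence reporter under the Parkin promoter, seeded 24 h, then dosed in 7-point series for 24 h at 37 C. NLuc luminescence read after FLuc; normalized to DMSO and positive control (100%).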

[3] = qHTS for Activators of Parkin Expression: LOPAC Validation Assay (FLuc Reporter) (AID 720573)
How it was run: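 Readout is FLuc luminescence from neuronal reporter cells (Parkin promoter, FLuc plus NLuc) after 24 h compound exposure in dose response. Values normalized to neutral DMSO and positive-control compounds.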

[4] = target: T1, Hexokinase-4 (Homo sapiens) + Glucokinase regulatory protein (Homo sapiens) (UniProt P35557+Q14397); test: qHTS assay for inhibitors of recombinant human GCK-GKRP interaction: Diaphorase-coupled assay (AID 743205)
How it was run: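 Signal derives from resorufin generated by diaphorase, linked to GCK turnover of glucose (5 mM) and ATP (0.4 mM). Enzyme complex was added after a 20-minute compound preincubation and monitored for 30 minutes.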

[5] = target: T1, Hexokinase-4 (Homo sapiens) + Glucokinase regulatory protein (Homo sapiens); test: qHTS assay for inhibitors of recombinant human GCK-GKRP interaction: ADP-Glo assay (AID 743206)
How it was run: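 GST-GCK and FLAG-GKRP (15 nM each in the dispensed mix, with 2 uM S6P) react with 0.4 mM ATP and 5 mM glucose (final) in Hepes pH 7.6 for 60 min at room temperature. ADP is measured by ADP-Glo luminescence.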

[6] = target: T1, Hexokinase-4 (Homo sapiens) + Glucokinase regulatory protein (Homo sapiens); test: qHTS assay for inhibitors of recombinant human GCK-GKRP interaction: HTRF assay (AID 743207)
How it was run: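 Titration screening format: recombinant GST-GCK and FLAG-GKRP at 5 nM, S6P at 2 uM, labelled anti-tag antibodies, 60 min at RT, dual-wavelength HTRF readout.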

[7] = qHTS Assay for Identifying Gametocytocidal Compounds (AID 743244); also: potency is read from the fitted curve at half-maximal effect;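 as to max response: actives lower the fluorescent signal which means gametocytes are killed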; conditions: P. falciparum 3D7 stage III-V gametocytes, alamarBlue, 72 h; max response: active compounds read low
How it was run: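 Stage III-V P. falciparum 3D7 gametocytes, 20,000 per well, were exposed to compounds for 72 h at 37C, 5% CO2. AlamarBlue was then added for 24 h and viability was read as fluorescence at Ex 525/Em 598 nm.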

T1 sequence (P35557 whole entry, looked up): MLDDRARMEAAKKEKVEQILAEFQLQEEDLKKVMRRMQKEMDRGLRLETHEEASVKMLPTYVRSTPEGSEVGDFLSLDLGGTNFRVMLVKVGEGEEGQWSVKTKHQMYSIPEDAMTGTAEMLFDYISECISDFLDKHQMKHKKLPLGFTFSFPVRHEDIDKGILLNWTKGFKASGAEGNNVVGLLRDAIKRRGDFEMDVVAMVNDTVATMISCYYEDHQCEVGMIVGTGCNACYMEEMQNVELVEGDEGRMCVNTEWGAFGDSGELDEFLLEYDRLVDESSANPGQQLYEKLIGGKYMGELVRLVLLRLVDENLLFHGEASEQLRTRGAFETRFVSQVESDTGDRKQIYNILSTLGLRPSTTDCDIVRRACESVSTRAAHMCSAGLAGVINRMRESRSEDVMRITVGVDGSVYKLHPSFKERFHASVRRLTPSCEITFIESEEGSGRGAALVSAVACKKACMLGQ
T1 sequence (Q14397 whole entry, looked up): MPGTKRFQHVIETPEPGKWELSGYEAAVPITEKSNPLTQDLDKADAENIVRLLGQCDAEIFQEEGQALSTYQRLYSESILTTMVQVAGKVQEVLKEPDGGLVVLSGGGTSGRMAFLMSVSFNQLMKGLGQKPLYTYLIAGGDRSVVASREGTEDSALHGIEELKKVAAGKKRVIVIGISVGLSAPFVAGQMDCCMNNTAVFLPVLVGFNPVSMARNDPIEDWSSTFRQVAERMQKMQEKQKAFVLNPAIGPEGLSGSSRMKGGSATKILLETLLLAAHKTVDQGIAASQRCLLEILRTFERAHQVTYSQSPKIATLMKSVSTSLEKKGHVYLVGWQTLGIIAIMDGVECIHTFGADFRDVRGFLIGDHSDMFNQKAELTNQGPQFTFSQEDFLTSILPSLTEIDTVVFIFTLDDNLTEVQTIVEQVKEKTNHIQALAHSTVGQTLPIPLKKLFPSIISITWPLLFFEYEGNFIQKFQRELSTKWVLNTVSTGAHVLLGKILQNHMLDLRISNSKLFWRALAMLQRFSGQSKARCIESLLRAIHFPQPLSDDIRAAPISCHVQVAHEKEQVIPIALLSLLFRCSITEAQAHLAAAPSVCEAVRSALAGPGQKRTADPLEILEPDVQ

Compound	Potency [1]	Potency [2]	Potency [3]	outcome [4]	Potency [5]	Potency [6]	max response [7]	Potency [7]
Cn1ncc(S(=O)(=O)Cc2ccccc2)c(Br)c1=O	inactive	inactive	inactive	inactive	inactive	inactive	25.3%	–
N[C@@H](CC(=O)O)C(=O)O	inactive	inactive	inactive	inactive	inactive	inactive	20.5%	–
N=C(N)SCCc1ccc(CCSC(=N)N)cc1	inactive	inactive	inactive	inactive	inactive	inactive	24%	–
O=C(O)/C=C/C(O)c1ccc(Cl)cc1 (configuration not stated)	inactive	inactive	inactive	inactive	inactive	inactive	-3.84% and 16.6%	–
NO	inactive	inactive	inactive	inactive	inactive	inactive	-10.7%	–
O=[N+]([O-])c1ccc2c(c1)S(=O)(=O)C=C2	inactive	inactive	inactive	inactive	inactive	inactive	–	1 µM (active)
Ic1ccc(N2CCN(Cc3c[nH]c4ncccc34)CC2)cc1	inactive	inactive	inactive	inactive	inactive	inactive	5.54%	–
CC12C(=O)OC(=O)C1(C)C1CCC2O1 (configuration not stated)	inactive	inactive	inactive	inactive	inactive	inactive	3.18%	–
O=C(c1ccc(Cl)cc1)N1CCN(c2ccc([N+](=O)[O-])c3ncccc23)CC1	inactive	inactive	inactive	inactive	inactive	inactive	-0.851%	–
CCCCCCCCCCCCCCCCCCNC(=O)OCC(COP(=O)([O-])OCC[n+]1ccsc1)OC (configuration not stated)	inactive	inactive	inactive	inactive	inactive	inactive	12.3%	–
C[N+](C)(CCCCCC[N+](C)(C)CCCN1C(=O)c2cccc3cccc(c23)C1=O)CCCN1C(=O)c2cccc3cccc(c23)C1=O	inactive	inactive	inactive	inactive	inactive	inactive	-6.11%	–
N#C/C(=C\c1ccc(O)c(O)c1)C(=O)NCc1ccccc1	inactive	inactive	inactive	inactive	inactive	inactive	12.2%	–
NC(CCCP(=O)(O)O)C(=O)O (configuration not stated)	inactive	inactive	inactive	inactive	inactive	inactive	8.77%	–
Nc1ncnc2c1ncn2[C@@H]1O[C@H](COP(=O)(O)CP(=O)(O)OP(=O)(O)O)[C@@H](O)[C@H]1O	inactive	inactive	inactive	inactive	inactive	inactive	13.9%	–
C#C[C@]1(O)CC[C@H]2[C@@H]3CCC4=Cc5oncc5CC4(C)[C@H]3CCC21C (some centres not stated)	inactive	inactive	inactive	inactive	inactive	inactive	25.1%	–
O=[N+]([O-])c1ccc(CSc2ncnc3c2ncn3[C@@H]2O[C@H](CO)[C@@H](O)[C@H]2O)cc1	inactive	inactive	inactive	inactive	inactive	inactive	17.7%	–
Cn1c(=O)c2[nH]c(-c3ccccc3)nc2n(C)c1=O	inactive	inactive	inactive	inactive	inactive	inactive	16.2%	–
NCCCCCCCCCCN	inactive	inactive	inactive	inactive	inactive	inactive	2.17%	–
COc1cccc(C(=O)NCCN2CCN(c3ccc(Cl)cc3)CC2)c1	inactive	inactive	inactive	inactive	inactive	inactive	13.6%	–
C[C@@H](NC(=O)/C(C#N)=C/c1ccc(O)c(O)c1)c1ccccc1	inactive	inactive	inactive	inactive	inactive	inactive	3.77%	–
CO/N=C(\C(=O)N[C@@H]1C(=O)N2C(C(=O)O)=C(COC(C)=O)CS[C@H]12)c1csc(N)n1	inactive	inactive	inactive	inactive	inactive	inactive	5.62%	–
O=Nc1ccc2oc(=O)ccc2c1	inactive	inactive	inactive	inactive	inactive	inactive	–	1.78 µM (active)
Nc1ncnc2c1ncn2[C@@H]1O[C@H](COP(=O)(O)OP(=O)(O)OP(=O)(O)OP(=O)(O)OC[C@@H]2O[C@H](n3cnc4c(N)ncnc43)[C@@H](O)[C@H]2O)[C@@H](O)[C@H]1O	8.2 µM (active)	inactive	inactive	inactive	inactive	inactive	11.9%	–
C[N+]1(C)C2CC(OC(=O)[C@H](CO)c3ccccc3)CC1C1OC12 (some centres not stated)	inactive	inactive	inactive	inactive	inactive	inactive	-7.69% and 8.7%	–
NC(=S)NCCC[C@H](N)C(=O)O	inactive	inactive	inactive	inactive	inactive	inactive	29.7%	–
O=C(O)CCCC[C@@H]1CCSS1	inactive	inactive	inactive	inactive	inactive	inactive	7.49%	–
